Test results: PubChem BioAssay (NCI)
“And” between values parts separate entries of the source, which are not always exact repeats. Equal entries are not always repeated. This is part of a sample that, as a whole, favours compounds with a hit. Of some 79,000 tested, about 15% had one in any assay. Unmarked numbers belong to inactive results. The source made the active and inactive calls. Rule as the data show it: active = growth inhibition above about 70%; inactive = the rest.

How the values were obtained:
[1] = NCI Yeast Anticancer Drug Screen. Data for the rad50 strain (AID 155);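 also: 0% = growth of vehicle-only cultures of the same strain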; conditions: S. cerevisiae rad50 strain growth inhibition; at 50.0 µM; stronger effect = higher value
Outline: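 Inhibition values express reduced yeast growth in compound-treated cultures relative to vehicle-treated controls.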

[2] = NCI Yeast Anticancer Drug Screen. Data for the mec2-1 strain (AID 157); conditions: S. cerevisiae mec2-1 strain, at 50.0 µM, stronger effect = higher value
Outline: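 Compounds were applied to mec2-1 yeast cells. Their growth was then compared with that of vehicle-treated cultures to give growth inhibition.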

[3] = NCI Yeast Anticancer Drug Screen. Data for the sgs1 mgt1 strain (AID 161);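 also: 0% = growth of cultures given vehicle only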; conditions: S. cerevisiae sgs1 mgt1 strain, at 50.0 µM, stronger effect = higher value
Outline: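 Yeast cells carrying a defined DNA-repair defect were exposed to test compounds. Growth inhibition was measured relative to vehicle-treated controls.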

[4] = NCI Yeast Anticancer Drug Screen. Data for the cln2 rad14 strain (AID 165);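 also: 0% = growth equal to vehicle treated cultures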; conditions: S. cerevisiae cln2 rad14 strain, at 50.0 µM, stronger effect = higher value
Outline: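 Strain: cln2 rad14 yeast, altered in cell cycle control and DNA damage repair. Read-out: growth inhibition vs vehicle.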

[5] = NCI Yeast Anticancer Drug Screen. Data for the bub3 strain (AID 167); conditions: S. cerevisiae bub3 mutant strain, at 50.0 µM, stronger effect = higher value
Outline: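 Steps: expose the mutant yeast strain to compound; grow alongside vehicle-treated cultures; measure growth; express inhibition against the vehicle cultures.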

[6] = NCI Yeast Anticancer Drug Screen. Data for the mlh1 rad18 strain (AID 175); conditions: S. cerevisiae mlh1 rad18 strain growth inhibition; at 50.0 µM; stronger effect = higher value
Outline: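 A repair-deficient yeast strain is exposed to test compound, and growth is scored relative to vehicle-treated controls.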

SMILES	growth inhibition [1]	growth inhibition [2]	growth inhibition [3]	growth inhibition [4]	growth inhibition [5]	growth inhibition [6]
NCC#CCNCCCN1CC1	8.2%	47.2%	-9.4%	16.9%	-1.55%	-41.5%
CC1(C)OC2(C)CCC1C(O)C2N1CCCCC1 (stereo not drawn)	-29.6%	-4.15%	-13.4%	0.75%	-1%	-8.6%
CCOP(=O)(CC)C(Cl)(Cl)Cl (stereo not drawn)	2.4%	-18.5%	-5.95%	-24.1%	6.05%	-2.2%
COC(=O)N/N=C(/CCN1CCCC1)CC(c1ccccc1)c1c(O)c2ccccc2oc1=O (stereo not drawn)	19.4%	-4.45%	10%	9.2%	8.7%	14.9%
CN(C)C(=S)Oc1c(Cl)cc(S(=O)(=O)F)cc1Cl	35.4%	12.9%	15.2%	19.6%	-6.5%	21.4%
C/C=C(\CC)C1(C(C)C)C(=O)NC(=O)NC1=O	12.2%	-1.35%	-6.3%	-33.9%	2%	10.4%
O=C(COc1ccc(Cl)c(Cl)c1)Nc1ccc[n+](Cc2c(Cl)cccc2S(=O)(=O)F)c1	14.8%	22.1%	-17.7%	39.9%	-1.5%	5.35%
O=NNc1ncccn1	-20.2%	-11.7%	3.7%	4.3%	-0.2%	-23%
CN1CN(c2ccccc2)C2(CCN(CCc3csc4ccccc34)CC2)C1=O	29.9%	12.2%	17.8%	16.9%	3.5%	19.4%
CC(C)N([P-]C(=O)[P-]N(C(C)C)C(C)C)C(C)C.[C-]#[O+].[C-]#[O+].[C-]#[O+].[C-]#[O+].[C-]#[O+].[C-]#[O+].[Fe].[Fe] (stereo not drawn)	3.4%	0.15%	3.55%	11.3%	2.3%	-0.9%
NC(=O)c1ccc([As](O)O)cc1N	-0.05%	-4.9%	-12.5%	-4.75%	-11.5%	-9.1%
C=CC[NH-].C=CC[NH-].CC(=O)CC(C)=O.CC(=O)CC(C)=O.[Ni+2]	-2.65%	-6.75%	-7.4%	-9.35%	-1.1%	-3.35%
O=C(CN1CCOCC1)c1ccc2ccccc2c1	10.1%	2.05%	8.4%	-14.4%	17%	9.85%
CCC1(CC)COP(=S)(S)OC1	10.8%	-17.8%	-16.9%	10.1%	-3.5%	-3.2%
O=C(NC1CC1)c1c(O)[nH]c(=S)[nH]c1=O	-3%	-8.2%	-12.8%	16.6%	-6.15%	-17.1%
CC(C)N(C(=O)SCC(Cl)=C(Cl)Cl)C(C)C	-2.95%	-15.8%	-0.35%	-3.05%	-12.3%	30%
CCN(CC)CCN1C(=O)NC(=O)C(CC)(c2ccccc2)C1=O (stereo not drawn)	4.1%	9.4%	-6%	2.9%	8.05%	4.9%
Nc1cc(N)nc(N)n1	18.1%	-2.9%	1.35%	-4.6%	-18.9%	6.2%
C[CH2][Sn](/[CH]=C/C=C/OC)([CH2]C)[CH2]C	36.5%	47%	66.2%	16.8%	83.4% (active)	89.7% (active)

SMILES	growth inhibition [1]	growth inhibition [2]	growth inhibition [3]	growth inhibition [4]	growth inhibition [5]	growth inhibition [6]
NC(N)=Nc1c(N)ncnc1N	-4.9%	6.2%	4.4%	-2.65%	-0.8%	-4.45%
CCCCOP(=O)(NCCOC)OCCCC	-0.05%	8.05%	-3.1%	6.9%	5.25%	10.2%
COc1cc2c[n+](C)c3c4cc5c(cc4ccc3c2cc1OC)OCO5	-11.7%	-37.5%	-28.1%	-5.75%	-26.3%	-33.6%
CP(C)C.[Ag][I]	-26.4%	-7.85%	-0.15%	-41.2%	-9.3%	-2.4%
CCC1(CCNC(=O)CNC(C)=O)C(=O)NC(=O)NC1=O	3.3%	-6.45%	10.2%	-45.1%	10.9%	10.2%
[Cl][Cd][Cl]	54.5%	25.5%	2.6%	35.5%	13.2%	2.15%
[N-]=[N+]=NP1(=O)OC(c2ccccc2)=CCN1c1ccccc1 (stereo not drawn)	-9.2%	-9.5%	-8.45%	20.7%	8.65%	-4.1%
CCCCCCCCCCCOP(=O)(OCC)OCC	99.5% (active)	99.8% (active)	99.8% (active)	99.5% (active)	99.7% (active)	99.7% (active)
CCc1cccc(C(C)C)c1NC(=O)C(=O)C1C(=O)NC(=O)NC1=O	-40.1%	-12.2%	-9.45%	18.1%	-10.6%	-31.4%
O=C(Oc1cc(Cl)c(S(=O)(=O)F)cc1Cl)c1ccccc1Cl	93.5% (active)	96% (active)	97.1% (active)	86.8% (active)	94.9% (active)	96.8% (active)
C/C=C/CC1(CCC(C)C)C(=O)NC(=O)NC1=O	24.4% and 26.9%	8.05% and -0.65%	9.9% and 4.75%	-19.1% and -4.55%	-5.4% and -2.35%	10.3% and 17.4%
O=C(Nc1ccccc1Cl)OCC(Cl)(Cl)Cl	-15.3%	2%	16.1%	-19.9%	19.8%	-11.2%
CC1(C)COP(=O)(c2ccccc2)N1 (stereo not drawn)	-14.1%	-21.4%	-7.4%	-24.4%	-1.5%	-3.1%
C=CCC1(/C(=C\CC)CCC)C(=O)NC(=O)NC1=O	15.1%	-0.3%	1.75%	-32%	-0.2%	12.3%
Cc1ccc(O)c(Cl)c1	-1%	5.4%	-19.4%	-11.7%	0.15%	38%
NS(=O)(=O)c1ccc([As]=O)cc1 (stereo not drawn)	-17.4%	-8.25%	-3.95%	-6.9%	-48.1%	-37.8%
CC(C)(NC1=NCCO1)c1ccccc1	-4.95%	-16.9%	-7.65%	5.5%	-13.7%	62%
O=C1CCN2CCCC1C2 (stereo not drawn)	-18.9%	-21.3%	-18.8%	-4.15%	-16.6%	-43.8%
CC(C)(C1CCC(O)CC1)C1CCC(O)CC1 (stereo not drawn)	19.5% and 13.4%	-19.5% and -13.6%	-12.2% and -21.9%	-12.6% and -17.6%	-5.75% and -21.8%	31.4% and 16.1%
